HCV inh = HCV inhibition; Huh7.5.1 HCVcc-Cre infection, luciferase reporter, 44 h; Potency, µM (highest dose often 41.8 µM), actives largely listed as inhibitors; 3.4% of 340,000 active; active = well fitted inhibition curve with a large enough effect; inconclusive = small, poorly fitted or top-dose-only effect, or another doubt; inactive = no such curve, though single readings can be large or run the other way
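Whole-lifecycle infectious HCVcc-Cre system; cells 1,000/well, compound then virus (~0.5 moi) added 4 h after plating, 44 h culture. Luciferase read 15 sec following 15 min substrate incubation, room temp.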
HCMV antiviral = human cytomegalovirus inhibition | 4.5% of 410,000 active | activity change, negative = inhibition, % at 57.5 µM | AID 1259415 | HFF cells, HCMV-luciferase reporter, 72 h; hits give low values; in the data active = activity change below about -60%; inconclusive = no clear call, values can overlap the other calls; inactive = above about -39%
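HFF cells seeded 16 h at 37C, treated with compounds, infected with luciferase-reporter HCMV at MOI 1 PFU/cell; luciferase read at 72 h post infection, normalized to buffer-only and Salinomycin controls.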
SARS PLP yeast = inhibitors of SARS-CoV papain-like protease in yeast | S. cerevisiae expressing SARS-CoV PLpro, growth rescue | Potency, µM (titrated, usually from 32.9 µM), actives largely listed as activators | 0.19% of 330,000 active | AID 485353; calls by dose curve; also: nearly all actives have a fitted effect of over 55% in size
LASV entry inh = blocks Lassa virus binding to or entry into cells. Lassa virus pseudotype entry inhibition, cell reporter. Potency, µM (titrated, usually from 37.9 µM), most hits filed as inhibitors. 1.2% of 300,000 active. AID 540256; calls by dose curve; tested in HEK293 cells; also: nearly all actives have a fitted effect of over 50% in size
FMDV inh = antivirals against foot and mouth disease virus; 1.2% of 410,000 active; FMDV antiviral cell-based qHTS; Potency, µM (highest dose often 57.9 µM), hits mostly inhibitors; calls by dose curve; tested in HEK293T cells; also: read-out not given here; nearly all actives have a fitted effect of over 45% in size
Marburg entry inh = inhibitors of Marburg virus binding or cell entry; Marburg virus pseudotyped entry inhibition, cell reporter; Potency, µM (series often up to 37.8 µM), usual class: inhibitors; 1.8% of 300,000 active; AID 540276; calls by dose curve; tested in HEK293 cells
Each line names hits and unclear results; the compound was inactive in the other large screens; ! = repeats disagree. In the library only some 8% were active in any assay of this set; here they are far more common.

O=C(NCCCN1CCCC1=O)c1cc2nc(-c3ccco3)cc(C(F)(F)F)n2n1	SARS PLP yeast 22µM
O=C(NCC1CCC2(CCN(Cc3c[nH]c4ccccc34)CC2)O1)C1CCOCC1 (stereo not given)	none (no result: HCV inh, HCMV antiviral, SARS PLP yeast, LASV entry inh, Marburg entry inh)
CCCCCCCCCCCCCCCC[n+]1cccc2ccccc21	HCV inh 4.5µM, HCMV antiviral -98, LASV entry inh 7.9µM, FMDV inh inconclusive, Marburg entry inh inconclusive
CC(C)Cn1c(N)c(C(=O)COC(=O)c2cc(C3CC3)nc3ccccc23)c(=O)n(C)c1=O	HCV inh inconclusive, LASV entry inh 21µM, FMDV inh 32µM
Cn1c(N)c(C(=O)/C=C/c2ccccc2)c(=O)[nH]c1=O	Marburg entry inh inconclusive
OCC1OC(n2ccc3c2ncn2ncnc32)C(O)C1O (stereo not given)	HCMV antiviral -95, FMDV inh inconclusive (no result: HCV inh, SARS PLP yeast, LASV entry inh, Marburg entry inh)
CC1CCCCN1C(=S)NC(=O)c1ccco1 (stereo not given)	none
CCCCC(=O)NC(c1ccco1)c1c(O)ccc2ccccc12 (stereo not given)	none
O=C(Nc1ccccc1)OC[C@@H]1CSCCS(=O)(=O)N1	none (no result: HCV inh, SARS PLP yeast, LASV entry inh, FMDV inh, Marburg entry inh)
CCOC(=O)c1c(CNCCN(CC)CC)n(C)c2cc(Br)c(OC)cc12	HCV inh inconclusive, LASV entry inh inconclusive, Marburg entry inh 11µM!
Cc1c(NC(=O)c2ccc(Cl)c([N+](=O)[O-])c2)cccc1-n1cnnn1	HCV inh 11µM, LASV entry inh inconclusive, Marburg entry inh inconclusive
CCc1ccc(CNCCc2ccccc2F)cc1	HCMV antiviral -72, LASV entry inh inconclusive
Cc1cc(/C=C2\SC(=S)NC2=O)c(C)n1-c1ccc(O)cc1	none (no result: LASV entry inh, Marburg entry inh)
Cn1cnc([N+](=O)[O-])c1Sc1nc(N)nc2c1ncn2C1OC(CO)C(O)C1O (stereo not given)	HCMV antiviral -76, LASV entry inh 2.8µM, FMDV inh inconclusive, Marburg entry inh inconclusive (no result: SARS PLP yeast)
CCc1ccccc1N(CC)C(=O)CCc1nc(-c2ccc(C)cc2)no1	HCV inh inconclusive, LASV entry inh 10µM, Marburg entry inh inconclusive
COc1cc2ncnc(NCc3ccco3)c2cc1OC	none (no result: LASV entry inh, Marburg entry inh)
CCOC(=O)c1ccc(NC2c3ccccc3C(=O)N2c2ccccn2)cc1 (stereo not given)	none (no result: LASV entry inh, Marburg entry inh)
O=C(Nc1cccc(/C=C/c2ccccn2)c1)c1cc(Cl)ccn1	HCV inh 5.01µM (no result: LASV entry inh)
CCOC(=O)CCN1C(=O)[C@@H]2[C@H]3[C@H](O)[C@H](O)CC(=NOCc4ccccc4)[C@@H]3CC[C@H]2C1=O	LASV entry inh inconclusive (no result: HCV inh, HCMV antiviral, SARS PLP yeast, FMDV inh)
COC(=O)C1CCN(Cc2ccc3c(c2)CN(C(=O)c2cc(C4CC4)on2)CCO3)CC1	none (no result: HCV inh, HCMV antiviral, SARS PLP yeast, LASV entry inh, Marburg entry inh)
COc1cc(C(=O)Nc2cccc(S(=O)(=O)N3CCCC3)c2)c([N+](=O)[O-])cc1OC	HCV inh inconclusive
CCCC1(CCC)NC(=O)N(CC(=O)Nc2ccccc2OC)C1=O	HCMV antiviral -109
CCCCCN(C(=O)CCC(=O)OCc1ccc(Cl)cc1Cl)c1c(N)n(CCCC)c(=O)[nH]c1=O	HCV inh inconclusive, LASV entry inh inconclusive, Marburg entry inh 2.51µM
COc1ccc(NS(=O)(=O)c2cc(NC(=O)c3ccncc3)ccc2N2CCOCC2)cc1	none
CCCSc1ncc(Cl)c(C(=O)N(Cc2ccc(Cl)cc2)Cc2ccco2)n1	HCMV antiviral -66, FMDV inh inconclusive, Marburg entry inh inconclusive (no result: HCV inh, SARS PLP yeast)
COc1ccccc1NS(=O)(=O)c1cc(NC(=O)Nc2ccc(Cl)cc2Cl)ccc1N1CCCCC1	HCV inh inconclusive, HCMV antiviral -62, LASV entry inh inconclusive, Marburg entry inh inconclusive
N#Cc1nc(-c2cccs2)oc1N1CCN(c2ccccc2)CC1	HCV inh 2.8µM, Marburg entry inh inconclusive
CCOC(=O)c1sc(NC(=O)c2c(-c3ccccc3)c(-c3ccccc3)nn(C)c2=O)nc1C	Marburg entry inh inconclusive (no result: HCV inh, SARS PLP yeast)
Cc1cc(C(=O)COC(=O)c2ccco2)c(C)n1Cc1ccco1	LASV entry inh 14.6µM, FMDV inh 8.91µM, Marburg entry inh inconclusive
CCc1cccc2c(C(=O)C(NCCCOC)c3ccccc3)c[nH]c12 (stereo not given)	HCV inh 11.2µM, LASV entry inh inconclusive, Marburg entry inh 12.6µM
COCC(=O)Nc1cc(C(=O)N2CCN(c3ccccc3)C(=O)C2)cc2nc(-c3ccccc3)n(C)c12	none (no result: HCV inh, HCMV antiviral, SARS PLP yeast, LASV entry inh, Marburg entry inh)
Cc1ccc(-n2c(SCC(N)=O)nc3c(oc4ccccc43)c2=O)cc1C	FMDV inh inconclusive (no result: HCV inh, SARS PLP yeast, LASV entry inh)
COc1cc2c(cc1OC)/C(=C/c1ccc(Cl)cc1)C(=O)OC2	FMDV inh 40µM, Marburg entry inh inconclusive
Cc1ccc(C(CNS(=O)(=O)c2ccc([N+](=O)[O-])cc2)N2CCN(C)CC2)cc1 (stereo not given)	HCV inh 11µM, LASV entry inh inconclusive, Marburg entry inh inconclusive
COc1ccc(OC)c(NC(=O)C2CCN(c3ncccn3)CC2)c1	none
CN(C(=O)c1ccc2c(c1)N(Cc1ccccc1F)C(=O)c1ccccc1S2(=O)=O)C1CCCCC1	HCMV antiviral inconclusive, Marburg entry inh inconclusive (no result: HCV inh, SARS PLP yeast)
Cc1cc(CC(=O)O)c(C)n1-c1ccc(Cl)cc1	none (no result: HCV inh, SARS PLP yeast, LASV entry inh, FMDV inh, Marburg entry inh)
CCc1ccc(OCC(=O)N(Cc2ccc(C)cc2)Cc2ccco2)cc1	none (no result: HCV inh, SARS PLP yeast)
CCOC(=O)c1c(-c2ccc(OC)cc2)csc1NC(=O)CCN1CCOCC1	HCV inh inconclusive, LASV entry inh inconclusive
COc1ccc(CCn2c(=O)[nH]c3cc(C(=O)N4CCN(c5ccccc5)CC4)ccc3c2=O)cc1OC	HCV inh inconclusive, FMDV inh 15.8µM, Marburg entry inh inconclusive
Cc1c(C(=O)NCc2ccc(OC(C)C)cc2)sc2ncnc(N(C)C3CCCCC3)c12	none (no result: HCV inh, SARS PLP yeast, Marburg entry inh)
CCOC(=O)c1c(NC(C)=O)sc2c(OC)cccc12	HCV inh inconclusive
COc1cccc(/C=N/n2c(SC)nnc2-c2ccccc2)c1OC	LASV entry inh 11µM, FMDV inh inconclusive, Marburg entry inh inconclusive
O=c1[nH]c(=O)n([C@H]2C[C@H](O)[C@@H](CO)O2)cc1/C=C/Br	none (no result: HCV inh, HCMV antiviral, SARS PLP yeast, LASV entry inh, FMDV inh)
C=CCn1c(C)cc(C(=O)CSc2nnc(-c3cccc(S(=O)(=O)N(CC)CC)c3)o2)c1C	HCV inh 8.9µM, LASV entry inh inconclusive
COc1cc(/C=C2\CCC/C(=C\c3ccc(O)c(OC)c3)C2=O)ccc1O	HCV inh 13µM, HCMV antiviral -101, LASV entry inh inconclusive, FMDV inh inconclusive, Marburg entry inh inconclusive
O=C(O)C(=Cc1ccc([N+](=O)[O-])cc1)c1ccccc1	none (no result: HCV inh, SARS PLP yeast, LASV entry inh, FMDV inh, Marburg entry inh)
COc1ccc(CCN2C(=O)CSC2=Nc2ccc(C)cc2C)cc1OC	HCV inh inconclusive, LASV entry inh inconclusive, FMDV inh 13µM, Marburg entry inh inconclusive
Cc1ccccc1-c1cc2nc(C)c(Cl)c(=O)n2[nH]1	LASV entry inh inconclusive, Marburg entry inh 13µM (no result: SARS PLP yeast)

Screens as filed in PubChem.
